Measured values from the supplement of paper PMC10849652.
About 7,900 targets were measured; listed, in parts, are those with a hit and a random draw of the rest. About 0.6% of all pairs of compound and target were hits. A number with no mark means an inactive call.

Assays:
Assay in all cases: log2 fold change, soluble protein after heating vs DMSO (PISA); higher = thermal stabilisation; K562 cells, 10 uM, 30 min; active = over 0.2 and 3.5 SD of the protein, either way, in both replicates (recomputed)
[1] = compound: C#Cc1cccc(Nc2ncnc3cc(OCCOC)c(OCCOC)cc23)c1 [erlotinib]
Procedure, shortened: (§1)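 Soluble protein was quantified by TMTpro 16plex LC-MS/MS after channel sums were equalised. It was obtained as the supernatant after 21,000xg for 90 min from pooled aliquots of K562 cells (2×10^6 cells/mL, 10 μM compound, 30 min) heated for 3 min across 48°C-58°C and extracted in PBS with 0.5% NP-40 at 4°C. Thermal stability values are relative to control samples and come from duplicates. They are given as log2 fold changes.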

[2] = compound: C/C(=N\NC(=O)C1=CC(=CC=C1)S(=O)(=O)N2CCOCC2)/C3=C(C=CC(=C3)Cl)O
Procedure, shortened: as §1

[3] = compound: C1=CC(=C(C=C1Cl)C2=NC3=NC=CN=C3C(=N2)NC4=CC=NC=C4)F
Procedure, shortened: as §1

[4] = compound: C1=CC(=CC=C1C2=NC3=C(N2)C=C(C=C3)C(=O)N)OC4=CC=C(C=C4)Cl
Procedure, shortened: as §1

[5] = compound: C1=CC2=C(C=CC(=C2)/C=C\3/C(=O)NC(=NCC4=CC=CS4)S3)N=C1
Procedure, shortened: as §1

[6] = compound: C1=CC2=NC=CN=C2C=C1/C=C/3\C(=O)NC(=O)S3
Procedure, shortened: as §1

[7] = compound: C1=CC=C(C=C1)C2=NC(=C(N2)C3=CC=NC=C3)C4=CC(=C(C=C4)Cl)O
Procedure, shortened: as §1

[8] = compound: C1=CC=C2C(=C1)C3=NNC4=CC=CC(=C43)C2=O
Procedure, shortened: as §1

[9] = compound: C1CCN(C1)C(=O)NC2=CC=CC(=C2)NC3=NC=C(C(=N3)NCCC4=CN=CN4)Br
Procedure, shortened: as §1

[10] = compound: C1CN(CCC1(CC2=CC=C(C=C2)Cl)N)C3=NC=NC4=C3C=CN4
Procedure, shortened: as §1

[11] = compound: C1COCCN1CCN2C3=CC=CC=C3N=C2NC(=O)C4=CC(=CC=C4)[N+](=O)[O-] [IRAK-1-4 Inhibitor I]
Procedure, shortened: as §1

[12] = compound: C=CC(=O)N1CCC[C@@H](n2nc(-c3ccc(Oc4ccccc4)cc3)c3c(N)ncnc32)C1 [ibrutinib]
Procedure, shortened: as §1

[13] = compound: CC(=O)c1cnc2ccc(-c3cc(Cl)c(O)c(Cl)c3)nc2c1N[C@H]1CC[C@H](CN(C)C)CC1
Procedure, shortened: as §1

[14] = compound: CC(C)(C)Cn1c(N)nc2ccc(-c3[nH]c(C(C)(C)C)nc3-c3ccc(F)cc3)nc21 [ralimetinib]
Procedure, shortened: as §1

[15] = compound: CC(C)(O)CC(=O)NCCn1ccc2ncnc(Nc3ccc(Oc4cccc(C(F)(F)F)c4)c(Cl)c3)c21
Procedure, shortened: as §1

[16] = compound: CC(C)C1=C2N=C(C=C(N2N=C1)NCC3=CC=CC=C3)NCCCCCCN
Procedure, shortened: as §1

[17] = compound: CC(C)C[C@@H](C=O)NC(=O)[C@H](CC(C)C)NC(=O)[C@H](CC(C)C)NC(=O)OCc1ccccc1
Procedure, shortened: as §1

[18] = compound: CC(C)N(C[C@H]1O[C@@H](n2cnc3c(N)ncnc32)[C@H](O)[C@@H]1O)[C@H]1C[C@@H](CCc2nc3cc(C(C)(C)C)ccc3[nH]2)C1 [pinometostat]
Procedure, shortened: as §1

[19] = compound: CC1=C(C(CC(=O)N1)C2=CC=C(C=C2)C(F)(F)F)C(=O)NC3=C(C=C4C(=C3)C=NN4)F
Procedure, shortened: as §1

[20] = compound: CC1=C(C2=C(C=C1)C(=O)C3=CC=CC=C3N2CCCN)C
Procedure, shortened: as §1

Chain of UniProt Q9H019 (Q9H019 whole entry, looked up): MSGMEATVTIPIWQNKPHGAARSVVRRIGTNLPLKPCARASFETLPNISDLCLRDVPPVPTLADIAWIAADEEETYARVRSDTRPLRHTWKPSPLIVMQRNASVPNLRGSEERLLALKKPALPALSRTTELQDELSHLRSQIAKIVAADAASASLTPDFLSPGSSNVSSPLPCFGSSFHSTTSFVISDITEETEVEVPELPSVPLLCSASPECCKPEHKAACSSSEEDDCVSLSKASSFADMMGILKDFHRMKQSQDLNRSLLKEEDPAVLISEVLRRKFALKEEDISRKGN
Chain of UniProt Q8N5F7 (Q8N5F7 whole entry, looked up): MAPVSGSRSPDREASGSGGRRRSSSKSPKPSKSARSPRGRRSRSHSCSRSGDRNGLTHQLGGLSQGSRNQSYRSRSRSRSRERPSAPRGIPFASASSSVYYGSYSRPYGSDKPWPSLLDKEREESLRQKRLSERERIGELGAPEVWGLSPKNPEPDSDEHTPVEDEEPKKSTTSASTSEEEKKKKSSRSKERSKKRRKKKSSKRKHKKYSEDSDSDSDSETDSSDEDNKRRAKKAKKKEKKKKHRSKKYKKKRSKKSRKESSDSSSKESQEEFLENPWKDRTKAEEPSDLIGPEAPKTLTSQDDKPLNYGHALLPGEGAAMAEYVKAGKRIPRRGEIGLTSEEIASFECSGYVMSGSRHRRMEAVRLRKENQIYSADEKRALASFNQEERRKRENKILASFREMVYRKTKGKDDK
Chain of UniProt Q86WQ0 (Q86WQ0 whole entry, looked up): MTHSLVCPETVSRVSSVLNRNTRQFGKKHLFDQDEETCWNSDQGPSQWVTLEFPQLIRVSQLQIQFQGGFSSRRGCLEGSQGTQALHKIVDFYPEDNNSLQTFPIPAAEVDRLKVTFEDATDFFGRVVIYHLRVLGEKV
Chain of UniProt P40261 (P40261 whole entry, looked up): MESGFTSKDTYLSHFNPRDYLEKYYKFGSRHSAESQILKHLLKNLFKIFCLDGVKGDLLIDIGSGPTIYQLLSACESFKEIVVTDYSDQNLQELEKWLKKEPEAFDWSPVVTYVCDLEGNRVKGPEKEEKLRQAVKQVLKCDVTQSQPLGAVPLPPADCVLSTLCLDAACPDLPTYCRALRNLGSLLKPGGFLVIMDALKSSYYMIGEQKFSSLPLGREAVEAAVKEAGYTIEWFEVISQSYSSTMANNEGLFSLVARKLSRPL
Chain of UniProt Q68DK7 (Q68DK7 whole entry, looked up): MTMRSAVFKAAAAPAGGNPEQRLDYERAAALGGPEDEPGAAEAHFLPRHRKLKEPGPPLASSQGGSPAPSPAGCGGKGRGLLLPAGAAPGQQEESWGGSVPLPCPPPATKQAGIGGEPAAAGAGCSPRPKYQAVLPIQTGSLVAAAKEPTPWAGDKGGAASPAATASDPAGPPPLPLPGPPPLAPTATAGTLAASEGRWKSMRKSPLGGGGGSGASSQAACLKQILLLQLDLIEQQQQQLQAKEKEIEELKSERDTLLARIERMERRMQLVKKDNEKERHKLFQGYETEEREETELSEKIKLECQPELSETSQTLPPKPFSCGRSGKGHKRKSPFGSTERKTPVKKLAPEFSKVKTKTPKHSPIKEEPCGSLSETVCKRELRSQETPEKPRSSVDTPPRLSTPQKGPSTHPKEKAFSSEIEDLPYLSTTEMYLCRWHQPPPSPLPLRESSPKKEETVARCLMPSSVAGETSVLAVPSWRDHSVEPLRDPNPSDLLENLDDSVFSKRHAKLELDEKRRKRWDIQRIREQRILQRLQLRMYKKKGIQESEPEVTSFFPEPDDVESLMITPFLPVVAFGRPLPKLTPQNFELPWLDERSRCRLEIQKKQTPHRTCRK
Chain of UniProt Q8IXH7 (Q8IXH7 whole entry, looked up): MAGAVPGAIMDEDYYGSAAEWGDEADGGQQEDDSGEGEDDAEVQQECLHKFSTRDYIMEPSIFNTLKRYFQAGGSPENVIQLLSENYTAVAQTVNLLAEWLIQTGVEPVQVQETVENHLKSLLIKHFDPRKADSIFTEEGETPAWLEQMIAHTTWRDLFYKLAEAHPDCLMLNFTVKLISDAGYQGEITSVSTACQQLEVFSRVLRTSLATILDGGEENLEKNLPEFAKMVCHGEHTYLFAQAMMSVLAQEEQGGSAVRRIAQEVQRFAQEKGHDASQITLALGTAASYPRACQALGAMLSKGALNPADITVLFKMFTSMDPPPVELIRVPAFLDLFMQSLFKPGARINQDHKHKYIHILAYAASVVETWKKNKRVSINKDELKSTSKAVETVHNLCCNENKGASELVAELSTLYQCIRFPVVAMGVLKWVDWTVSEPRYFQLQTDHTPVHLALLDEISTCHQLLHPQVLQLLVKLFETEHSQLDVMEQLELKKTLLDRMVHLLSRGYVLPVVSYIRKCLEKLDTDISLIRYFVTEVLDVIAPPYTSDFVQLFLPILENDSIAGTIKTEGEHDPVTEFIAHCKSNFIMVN
Chain of UniProt O43913 (O43913 whole entry, looked up): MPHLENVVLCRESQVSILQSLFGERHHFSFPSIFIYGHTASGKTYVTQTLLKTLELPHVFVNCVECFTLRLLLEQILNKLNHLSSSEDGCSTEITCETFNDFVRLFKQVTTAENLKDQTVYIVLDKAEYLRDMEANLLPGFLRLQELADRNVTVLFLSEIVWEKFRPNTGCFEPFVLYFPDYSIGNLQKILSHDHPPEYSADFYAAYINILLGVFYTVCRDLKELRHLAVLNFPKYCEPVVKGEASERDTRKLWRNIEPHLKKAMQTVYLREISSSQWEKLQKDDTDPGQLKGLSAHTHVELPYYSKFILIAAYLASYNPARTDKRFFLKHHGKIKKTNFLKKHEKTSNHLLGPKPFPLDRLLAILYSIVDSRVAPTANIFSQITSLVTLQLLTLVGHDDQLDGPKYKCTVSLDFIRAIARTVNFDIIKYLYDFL
Chain of UniProt Q9Y314 (Q9Y314 whole entry, looked up): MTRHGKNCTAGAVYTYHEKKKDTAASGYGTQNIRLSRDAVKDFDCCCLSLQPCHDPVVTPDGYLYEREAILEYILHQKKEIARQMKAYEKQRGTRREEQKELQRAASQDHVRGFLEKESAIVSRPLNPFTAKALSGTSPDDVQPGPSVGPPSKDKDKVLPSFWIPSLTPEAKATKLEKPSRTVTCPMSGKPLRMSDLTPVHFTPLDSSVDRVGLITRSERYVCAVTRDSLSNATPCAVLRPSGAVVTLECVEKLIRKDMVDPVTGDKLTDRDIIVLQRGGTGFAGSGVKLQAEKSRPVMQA
Chain of UniProt Q8TEM1 (Q8TEM1 whole entry, looked up): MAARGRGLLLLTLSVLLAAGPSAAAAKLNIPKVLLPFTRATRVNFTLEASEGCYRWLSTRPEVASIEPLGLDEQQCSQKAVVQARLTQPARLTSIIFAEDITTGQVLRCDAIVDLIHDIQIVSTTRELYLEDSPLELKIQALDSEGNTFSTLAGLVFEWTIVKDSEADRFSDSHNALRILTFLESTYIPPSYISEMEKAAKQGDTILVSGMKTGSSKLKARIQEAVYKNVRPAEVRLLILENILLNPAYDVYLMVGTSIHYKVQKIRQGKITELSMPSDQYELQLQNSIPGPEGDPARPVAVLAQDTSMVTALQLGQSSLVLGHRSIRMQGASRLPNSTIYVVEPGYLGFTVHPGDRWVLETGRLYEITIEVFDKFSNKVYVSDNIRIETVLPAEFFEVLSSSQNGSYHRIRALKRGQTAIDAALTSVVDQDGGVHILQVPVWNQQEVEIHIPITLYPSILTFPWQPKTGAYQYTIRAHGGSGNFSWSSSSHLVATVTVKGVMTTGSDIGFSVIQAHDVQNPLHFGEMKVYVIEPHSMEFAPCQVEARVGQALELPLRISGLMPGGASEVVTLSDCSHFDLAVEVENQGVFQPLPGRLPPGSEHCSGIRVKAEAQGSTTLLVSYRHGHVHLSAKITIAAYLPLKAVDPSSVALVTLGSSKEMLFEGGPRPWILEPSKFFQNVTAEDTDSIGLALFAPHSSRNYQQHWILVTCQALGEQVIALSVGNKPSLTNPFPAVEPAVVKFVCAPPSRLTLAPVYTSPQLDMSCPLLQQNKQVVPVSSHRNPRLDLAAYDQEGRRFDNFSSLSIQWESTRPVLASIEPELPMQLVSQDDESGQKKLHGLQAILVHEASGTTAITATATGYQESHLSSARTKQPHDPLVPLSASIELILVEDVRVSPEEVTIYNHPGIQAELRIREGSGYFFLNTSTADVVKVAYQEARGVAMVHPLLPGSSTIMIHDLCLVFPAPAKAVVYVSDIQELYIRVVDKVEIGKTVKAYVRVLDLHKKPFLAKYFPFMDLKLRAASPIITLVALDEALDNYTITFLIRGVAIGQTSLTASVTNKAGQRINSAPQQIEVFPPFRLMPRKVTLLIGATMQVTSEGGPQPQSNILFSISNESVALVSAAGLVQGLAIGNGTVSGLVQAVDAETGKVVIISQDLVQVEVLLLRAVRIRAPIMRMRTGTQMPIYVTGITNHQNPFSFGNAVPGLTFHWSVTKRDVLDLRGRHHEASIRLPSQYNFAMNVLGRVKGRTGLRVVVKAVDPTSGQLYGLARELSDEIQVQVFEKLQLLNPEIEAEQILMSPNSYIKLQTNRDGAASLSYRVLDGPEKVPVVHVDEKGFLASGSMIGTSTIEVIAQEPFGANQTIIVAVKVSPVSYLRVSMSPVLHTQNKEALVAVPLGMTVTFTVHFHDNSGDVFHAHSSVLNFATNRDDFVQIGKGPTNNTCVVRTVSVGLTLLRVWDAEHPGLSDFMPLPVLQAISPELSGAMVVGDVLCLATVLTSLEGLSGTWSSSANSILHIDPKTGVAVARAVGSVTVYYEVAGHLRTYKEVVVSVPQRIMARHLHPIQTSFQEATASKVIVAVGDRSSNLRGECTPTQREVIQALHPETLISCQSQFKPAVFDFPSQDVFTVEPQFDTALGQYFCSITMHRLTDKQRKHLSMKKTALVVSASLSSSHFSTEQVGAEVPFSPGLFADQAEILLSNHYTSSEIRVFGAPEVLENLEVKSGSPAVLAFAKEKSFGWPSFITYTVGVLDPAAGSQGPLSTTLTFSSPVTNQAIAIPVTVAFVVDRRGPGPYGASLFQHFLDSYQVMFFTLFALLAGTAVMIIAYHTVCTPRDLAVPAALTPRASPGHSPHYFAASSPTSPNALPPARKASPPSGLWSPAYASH
Chain of UniProt O75438 (O75438 whole entry, looked up): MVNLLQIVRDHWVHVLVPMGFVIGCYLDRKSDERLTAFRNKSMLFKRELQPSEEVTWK

| Target | log2 fold change [1] | log2 fold change [2] | log2 fold change [3] | log2 fold change [4] | log2 fold change [5] | log2 fold change [6] | log2 fold change [7] | log2 fold change [8] | log2 fold change [9] | log2 fold change [10] | log2 fold change [11] | log2 fold change [12] | log2 fold change [13] | log2 fold change [14] | log2 fold change [15] | log2 fold change [16] | log2 fold change [17] | log2 fold change [18] | log2 fold change [19] | log2 fold change [20] |
| --- | --- | --- | --- | --- | --- | --- | --- | --- | --- | --- | --- | --- | --- | --- | --- | --- | --- | --- | --- | --- |
| NR2C2AP isoform 2 (UniProt Q86WQ0) | 0.032 | 0.028 | -0.013 | 0.048 | 0.041 | 0.026 | -0.08 | -0.134 | -0.089 | -0.013 | -0.126 | -0.003 | -0.062 | -0.056 | 0.012 | 0.01 | -0.026 | -0.073 | 0.057 | 0.063 |
| ORC5 (UniProt O43913) | 0.089 | 0.177 | – | 0.046 | 0.05 | 0.062 | 0.031 | 0.01 | -0.13 | -0.026 | 0.024 | -0.014 | -0.306 | 0.015 | – | -0.134 | 0.005 | 0.128 | -0.005 | 0.08 |
| NME2P1 (UniProt O60361) | 0.147 | 0.012 | 0.147 | 0.03 | 0.04 | 0.137 | -0.163 | 0.026 | 0.076 | 0.078 | -0.019 | -0.18 | -0.033 | 0.032 | -0.024 | -0.072 | -0.135 | 0.037 | 0.149 | 0.031 |
| MORC2 (UniProt Q9Y6X9) | 0.105 | 0.033 | -0.027 | 0.051 | 0.148 | -0.097 | – | 0.421 | – | – | -0.292 | 0.042 | -0.201 | – | -0.074 | -0.084 | – | 0.038 | – | – |
| MTFR1L (UniProt Q9H019) | -0.002 | -0.013 | -0.202 | 0.064 | -0.001 | -0.03 | 0.077 | 0.13 | 0.036 | -0.027 | 0.04 | 0.048 | -0.052 | -0.005 | 0.014 | -0.412 | 0.047 | 0.003 | 0.041 | -0.05 |
| MSL1 (UniProt Q68DK7) | 0.185 | -0.603 (active) | 0.106 | -0.193 | 0.069 | -0.033 | 0.066 | -0.026 | – | – | 0.007 | 0.01 | -0.039 | 0.184 | -0.086 | 0.071 | -0.005 | -0.1 | -0.022 | – |
| NDUFB1 (UniProt O75438) | -0.015 | -0.016 | 0.209 | 0.053 | -0.102 | 0.039 | – | 0.079 | -0.05 | -0.006 | 0.034 | 0.024 | 0.06 | – | -0.043 | -0.052 | – | 0.065 | 0.059 | 0.158 |
| NNMT (UniProt P40261) | 0.037 | 0.062 | 0.123 | 0.021 | 0.074 | 0 | – | 0.028 | 0.045 | 0.043 | 0.035 | 0.06 | -0.028 | – | -0.026 | -0.026 | – | 0.276 (active) | -0.002 | -0.006 |
| MRFAP1 (UniProt Q9Y605) | -0.007 | -0.019 | – | -0.013 | -0.334 | 0.014 | -0.045 | 0.141 | -0.162 | -0.106 | 0.218 | -0.017 | 0.206 | -0.022 | – | -0.056 | 0.437 | -0.016 | 0.28 | -0.339 |
| NECTIN2 isoform 2 (UniProt Q92692) | -0.151 | 0.006 | -0.386 | 0.117 | 0.168 | -0.345 | -0.029 | -0.034 | – | – | -0.018 | 0.047 | 0.03 | 0.081 | 0.1 | 0.059 | 0.008 | -0.008 | 0 | – |
| NUMBL (UniProt Q9Y6R0) | -0.001 | 0.021 | -0.026 | -0.095 | 0.085 | -0.047 | 0.042 | 0.056 | – | – | 0.144 | -0.032 | -0.349 (active) | -0.032 | 0.044 | -0.026 | 0.162 | 0.111 | -0.024 | – |
| NKAP (UniProt Q8N5F7) | 0.029 | 0.023 | -0.041 | 0.041 | -0.189 | -0.047 | -0.085 | -0.051 | -0.064 | -0.007 | 0 | 0.004 | -0.218 | 0.033 | 0.105 | -0.123 | 0.103 | 0.032 | 0.165 | -0.022 |
| NELFCD (UniProt Q8IXH7) | 0.096 | 0.034 | 0.121 | -0.154 | 0.056 | 0.031 | – | 0.06 | – | – | -0.038 | -0.18 | -0.04 | – | -0.394 | 0.101 | – | 0.017 | -0.036 | – |
| NUP210 (UniProt Q8TEM1) | 0.021 | 0.004 | 0.06 | -0.004 | 0.011 | 0.015 | -0.018 | -0.186 | -0.009 | 0.012 | 0.005 | -0.025 | -0.038 | -0.069 | -0.176 | -0.52 (active) | -0.007 | 0.001 | 0.026 | 0.047 |
| NA isoform 3 (UniProt Q4G0T1) | 0.019 | 0 | – | 0.01 | 0.11 | -0.035 | 0.014 | 0.047 | 0.058 | 0.071 | 0.007 | -0.1 | -0.146 | -0.118 | – | -0.022 | 0.155 | -0.043 | 0.079 | -0.109 |
| NDUFS4 (UniProt O43181) | -0.001 | -0.031 | -0.004 | 0.07 | -0.093 | 0.077 | -0.104 | -0.081 | 0.082 | 0.111 | 0.076 | 0.029 | 0.062 | 0.015 | 0.022 | 0.007 | 0.274 (active) | 0.013 | 0.046 | -0.193 |
| NOSIP (UniProt Q9Y314) | 0.062 | 0.16 | 0.049 | -0.05 | -0.041 | 0.039 | -0.033 | -0.03 | -0.234 | -0.249 | -0.401 | -0.032 | -0.033 | -0.065 | -0.135 | -0.106 | -0.039 | 0.085 | -0.143 | 0.186 |
| MORF4L2 (UniProt Q15014) | -0.114 | -0.056 | -0.181 | 0.02 | -0.03 | 0.002 | -0.108 | -0.039 | -0.108 | -0.051 | -0.116 | 0.04 | 0.047 | -0.01 | 0.039 | 0.052 | 0.271 | 0.092 | 0.028 | 0.005 |
